Among the test systems are HCT-15 colon; HT29 colon; SNB-75 CNS; SNB-19 CNS; U251 CNS; PC-3 prostate; SK-MEL-5 melanoma; UACC-62 melanoma; LOX IMVI melanoma; SK-MEL-28 melanoma; SK-MEL-2 melanoma; EKVX NSCLC; SN12C renal; UO-31 renal; TK-10 renal; ACHN renal; CAKI-1 renal; A498 renal; MOLT-4 leukemia; CCRF-CEM leukemia.
What all share (experiment): NCI-60 one-dose screen, 48 h (100 = growth as untreated, 0 = no growth, -100 = all killed)
Settings in all cases: 10 µM unless noted

SMILES strings stand for the structures. Compounds without any hit were thinned out: in the full panel of roughly 83,000, 20% have a hit.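 Compound tested at a single concentration for 48 hours in 96-well plates; a percent growth value below 10 was scored as active.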 A number with no mark means an inactive call. Calls of active or inactive are those of the source.

Consider `O=C(/C=C\c1ccc(OCCCCCC[P+](c2ccccc2)(c2ccccc2)c2ccccc2)cc1)c1ccc2c(c1)OCCO2`, for which the growth in the experiment with HCT-15 colon was 22%; in the experiment on HT29 colon it was -17.5% (active); in the experiment on SNB-75 CNS, -40.4% (active); in the experiment with SNB-19 CNS it was 16.2%; in the experiment with U251 CNS, -58.5% (active); in the experiment on PC-3 prostate, 6.58% (active). For the same compound, the growth in the experiment on SK-MEL-5 melanoma was -98.3% (active); in the experiment with UACC-62 melanoma it was -18.1% (active); in the experiment on LOX IMVI melanoma, -68.2% (active); in the experiment with SK-MEL-28 melanoma, -0.666% (active); with SK-MEL-2 melanoma it was -42.9% (active); with EKVX NSCLC, 23.9%. Moreover, the growth in the experiment on SN12C renal was 2.08% (active); with UO-31 renal, 4.82% (active); with TK-10 renal, -9.1% (active); with ACHN renal it was 5.03% (active); with CAKI-1 renal it was 2.91% (active); with A498 renal, -30% (active). Also, the growth in the experiment on MOLT-4 leukemia was -20.6% (active).
Regarding `O=C(CN1CCOCC1)Nc1ccc2ncnc(Nc3ccc(Oc4cccc(C(F)(F)F)c4)c(Cl)c3)c2c1`, the growth was 52.2% in the experiment on HCT-15 colon; 54% in the experiment with HT29 colon; 73.7% with SNB-75 CNS; 61.9% with SNB-19 CNS; 62.4% in the experiment with U251 CNS; 44.5% in the experiment on PC-3 prostate. In addition, the growth in the experiment with SK-MEL-5 melanoma is 58.9%; with UACC-62 melanoma, 71%; in the experiment on LOX IMVI melanoma, 43.8%; with SK-MEL-28 melanoma, 77.1%; in the experiment with SK-MEL-2 melanoma, 75.9%; with EKVX NSCLC, 22%. In addition, the growth was 38.4% with SN12C renal; 22.5% with UO-31 renal; 38.4% in the experiment on TK-10 renal; 19% in the experiment on ACHN renal; 33.8% with CAKI-1 renal; 10.1% in the experiment with A498 renal. Besides, the growth with CCRF-CEM leukemia was 58.4%; in the experiment on MOLT-4 leukemia, 37.5%.
Turning to `CCNC(=O)c1[nH]cc(-c2ccc(OC)cc2)c1-c1cc(OC)c(OC)c(OC)c1`, the growth is 35.7% with HCT-15 colon; 14.7% in the experiment on HT29 colon; -6.81% (active) with SNB-75 CNS; 55.2% with SNB-19 CNS; 55.5% in the experiment with U251 CNS; 28.8% with PC-3 prostate. The growth with SK-MEL-5 melanoma was 16%; in the experiment with UACC-62 melanoma it was 27%; in the experiment with LOX IMVI melanoma, 44.5%; with SK-MEL-28 melanoma, 56.7%; with SK-MEL-2 melanoma, 67.5%; in the experiment on EKVX NSCLC it was 62.4%. For the same compound, the growth was 60.5% with SN12C renal; 30.7% in the experiment on UO-31 renal; 83.9% in the experiment with TK-10 renal; 35.8% in the experiment on ACHN renal; 29.4% in the experiment with CAKI-1 renal; -14% (active) with A498 renal. Besides, in the experiment on MOLT-4 leukemia, the growth is 92%.
As to `NC(=O)C1(N2CCCCC2)CCN(CCCC(=O)c2ccc(F)cc2)CC1`, the growth in the experiment with HCT-15 colon was 93.6%; with HT29 colon, 5.09% (active); with SNB-75 CNS, 23.5%; in the experiment on SNB-19 CNS, 32.3%; in the experiment with U251 CNS, 23.2%; in the experiment on PC-3 prostate it was 30.2%. For the same compound, the growth in the experiment with SK-MEL-5 melanoma was 4.4% (active); in the experiment on UACC-62 melanoma, 29.3%; in the experiment with LOX IMVI melanoma, 42.4%; with SK-MEL-28 melanoma, 51.7%; in the experiment with SK-MEL-2 melanoma, 13.9%; in the experiment on EKVX NSCLC, 59.2%. Moreover, the growth with SN12C renal is 43.3%; with UO-31 renal it was 88.9%; with TK-10 renal, 88.2%; in the experiment with ACHN renal, 90.9%; with CAKI-1 renal, 91.7%; with A498 renal, 32.8%. Also, the figures for the growth in the experiment on CCRF-CEM leukemia and with MOLT-4 leukemia were 0.142% (active) and 26.8%, respectively.
Turning to `COc1ccc(Cc2nc3cc(OC)c(OC)cc3c(=O)[nH]2)cc1`, the growth in the experiment with HCT-15 colon is 29.8%; in the experiment on HT29 colon, 62.9%; with SNB-75 CNS it was 107%; in the experiment on SNB-19 CNS, 81.7%; in the experiment on U251 CNS, 77.8%; in the experiment with PC-3 prostate it was 86.4%. The growth in the experiment on SK-MEL-5 melanoma is 90.8%; in the experiment on UACC-62 melanoma it was 77.6%; in the experiment on LOX IMVI melanoma, 61%; with SK-MEL-28 melanoma, 79.3%; with SK-MEL-2 melanoma, 105%; in the experiment on EKVX NSCLC, 105%. Further, the growth was 67.9% with SN12C renal; 69.6% in the experiment on UO-31 renal; 237% in the experiment on TK-10 renal; 72.2% in the experiment on ACHN renal; 95.7% in the experiment with CAKI-1 renal; 122% in the experiment with A498 renal. Also, the growth with MOLT-4 leukemia is 80.7%.
For `Cc1c2c(cc[n+]1Cc1ccc(F)cc1)c1ccc(OCc3cccc(F)c3)cc1n2Cc1cccc(F)c1`, the growth was 54.3% with HCT-15 colon; -74.9% (active) in the experiment with HT29 colon; -88.7% (active) in the experiment with SNB-75 CNS; -90.3% (active) in the experiment on SNB-19 CNS; -89.4% (active) with U251 CNS; -44.4% (active) in the experiment on PC-3 prostate. Also, the growth in the experiment on SK-MEL-5 melanoma was -99.4% (active); in the experiment on UACC-62 melanoma, -98% (active); with LOX IMVI melanoma, -82.7% (active); with SK-MEL-28 melanoma, -91% (active); in the experiment on SK-MEL-2 melanoma, -81.3% (active); in the experiment with EKVX NSCLC it was -23.5% (active). In addition, the growth is -90.5% (active) with SN12C renal; 53.9% in the experiment with UO-31 renal; -27.8% (active) with TK-10 renal; 32.2% in the experiment on ACHN renal; 60.2% in the experiment on CAKI-1 renal; -1.04% (active) with A498 renal. Further, the growth is -54.2% (active) in the experiment with CCRF-CEM leukemia and -62.4% (active) in the experiment on MOLT-4 leukemia.
`COC(=O)C(c1ccccc1)C(CC(=O)c1ccccc1)c1ccccc1` (centres undefined): the growth in the experiment with HCT-15 colon is 97.1%; with HT29 colon it was 79.1%; with SNB-75 CNS it was 83.2%; in the experiment with SNB-19 CNS, 101%; in the experiment on U251 CNS, 92.2%; in the experiment with PC-3 prostate, 62.3%. The growth was 82.1% with SK-MEL-5 melanoma; 88.7% with UACC-62 melanoma; 82.7% in the experiment with LOX IMVI melanoma; 91.8% with SK-MEL-28 melanoma; 85.5% in the experiment with SK-MEL-2 melanoma; 58.3% with EKVX NSCLC. Further, the growth in the experiment with SN12C renal is 102%; in the experiment with UO-31 renal, 75%; with TK-10 renal, 92.4%; with ACHN renal, 86.6%; in the experiment on CAKI-1 renal, 74.8%; in the experiment with CCRF-CEM leukemia it was 84.7%.
Consider `CCN1C(=O)N(CC)C2C1NN=c1s/c(=C3\C(=O)Nc4ccccc43)c(=O)n12` (centres undefined), for which the growth in the experiment on HCT-15 colon is 26.8%; in the experiment on HT29 colon it was 5.74% (active); in the experiment on SNB-75 CNS, -13.6% (active); in the experiment with SNB-19 CNS, 36.5%; with U251 CNS it was 31.4%; in the experiment on PC-3 prostate, 22.6%. For the same compound, the growth was 19.5% in the experiment with SK-MEL-5 melanoma; 30.9% in the experiment with UACC-62 melanoma; 42.2% with LOX IMVI melanoma; 53% in the experiment with SK-MEL-28 melanoma; 37.6% with SK-MEL-2 melanoma; 65.3% in the experiment on EKVX NSCLC. Also, the growth in the experiment on SN12C renal is 34%; with UO-31 renal, 42.9%; with TK-10 renal, 60.5%; with ACHN renal it was 43%; in the experiment on CAKI-1 renal it was 35.5%; in the experiment on A498 renal, -26.6% (active). For the same compound, the growth with MOLT-4 leukemia is 46.1%.

For the origin of these results see PubChem BioAssay (NCI).
